Measured values taken from PubChem BioAssay (Tox21).
Results filed as inconclusive are left out. Active and inactive are the calls of the source. Unless noted, calls come from the whole dose curve; as a rule, active = well fitted curve in the direction sought with a large enough effect in the repeat runs; inconclusive = weak or mixed curves; inactive = no such curve, though single readings can be large; an effect the other way counts as inactive or inconclusive.

What was measured:
[1] = qHTS assay to identify small molecule agonists of the peroxisome proliferator-activated receptor delta (PPARd) signaling pathway - cell viability counter screen (AID 743211); note: % is set by controls: 0 for no effect and ±100 for the full control effect; nearly all actives have a fitted effect of over 55% in size
Method in brief: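 Following 5 h plating at 37 C and 5% CO2, PPARd UAS-bla HEK293H cells took up test compounds for 17 h. Viability was quantified by luminescence 30 min after CellTiter-Glo addition at room temperature.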

[2] = biological target: Peroxisome proliferator-activated receptor delta (Homo sapiens) (UniProt Q03181); assay: qHTS assay to identify small molecule agonists of the peroxisome proliferator-activated receptor delta (PPARd) signaling pathway (AID 743212; calls by dose curve; note: % is set by controls: 0 for no effect and ±100 for the full control effect)
Method in brief: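 GeneBLAzer UAS-bla HEK293H cells carrying a PPARδ construct were exposed to compounds at 37 °C. Beta-lactamase activity was read by FRET fluorescence after 2 h at room temperature with LiveBLAzer B/G substrate.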

[3] = biological target: Peroxisome proliferator-activated receptor delta (Homo sapiens) (UniProt Q03181); assay: qHTS assay to identify small molecule antagonists of the peroxisome proliferator-activated receptor delta (PPARd) signaling pathway (AID 743215; active = well fitted inhibition curve with a large enough effect in the signal ratio in the repeat runs, not every such curve was filed as active; the % refers to the signal ratio;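 note: cells stimulated with agonist L165041 at 300 nM final during compound exposure; series mostly up to about 62 µM; % is set by controls: 0 for no effect and ±100 for the full control effect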)
Method in brief: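 PPARd UAS-bla HEK293H cells were pre-incubated 5 h at 37 C, then given test compounds in DMSO plus agonist L165041 (300 nM final). After 17 h at 37 C, beta-lactamase FRET substrate was added; fluorescence read after 2 h at room temperature.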

[4] = qHTS assay to identify small molecule agonists of the farnesoid-X-receptor (FXR) signaling pathway - cell viability counter screen (AID 743218); note: % is set by controls: 0 for no effect and ±100 for the full control effect; nearly all actives have a fitted effect of over 45% in size
Method in brief: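 FXR-UAS-bla HEK 293T cells, plated 5 h at 37 C, were exposed to compounds for 16 h at 37 C. CellTiter-Glo was then added to the same wells as the bla readout; luminescence read after 30 min at room temperature.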

[5] = qHTS assay to identify small molecule antagonists of the farnesoid-X-receptor (FXR) signaling pathway - cell viability counter screen (AID 743221; active = well fitted cell-killing curve with a large enough effect in the repeat runs, not every such curve was filed as active; note: % is set by controls: 0 for no effect and ±100 for the full control effect; nearly all actives have a fitted effect of over 50% in size)
Method in brief: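 Compound effects on cell number were measured as CellTiter-Glo luminescence in HEK 293T cells expressing FXR-UAS-bla, after 16 h at 37 C with 50 uM CDCA (final).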

[6] = qHTS assay to identify small molecule agonists of the vitamin D receptor (VDR) signaling pathway - cell viability counter screen (AID 743224); note: series mostly up to about 63 µM; % is set by controls: 0 for no effect and ±100 for the full control effect; nearly all actives have a fitted effect of over 50% in size
Method in brief: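 VDR-bla cells were preincubated 4 h at 37C/5% CO2, then exposed to compounds for 16 h. After the 2 h room-temperature bla FRET read, CellTiter-Glo was added to the same wells and luminescence read after 30 min.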

[7] = qHTS assay to identify small molecule antagonists of the vitamin D receptor (VDR) signaling pathway - cell viability counter screen (AID 743225); note: % is set by controls: 0 for no effect and ±100 for the full control effect; nearly all actives have a fitted effect of over 50% in size
Method in brief: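 In this counter screen, VDR-bla HEK 293T cells receive test compound plus 3 nM final calcitriol for 16 h at 37C. Room-temperature steps of 2 h with the beta-lactamase substrate, then 30 min with CellTiter-Glo, precede the luminescence read.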

[8] = qHTS assay to identify small molecule agonists of the NFkB signaling pathway - cell viability counter screen (AID 1159515; calls by dose curve; note: series mostly up to about 61 µM; % is set by controls: 0 for no effect and ±100 for the full control effect; nearly all actives have a fitted effect of over 55% in size)
Method in brief: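 NFkB-bla ME-180 cells, 2,000/well, were plated overnight at 37 C, 5% CO2, then exposed to compounds in DMSO for 5 hr. After the bla FRET read, CellTiter-Glo was added to the same wells; luminescence was read after 30 min at room temperature.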

[9] = qHTS assay to identify small molecule agonists of the endoplasmic reticulum stress response signaling pathway (AID 1159516; active = well fitted activation curve with a large enough effect in the signal ratio in the repeat runs, not every such curve was filed as active; the % refers to the signal ratio; note: % is set by controls: 0 for no effect and ±100 for the full control effect)
Method in brief: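 CellSensor ESRE-bla HeLa cells, carrying a beta-lactamase reporter driven by the ER stress response element, were plated overnight and exposed to compounds for 5 hr at 37 C. Reporter activity was read as FRET substrate fluorescence after 2 hr at room temperature.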

[10] = qHTS assay to identify small molecule agonists of the endoplasmic reticulum stress response signaling pathway - cell viability counter screen (AID 1159517; calls by dose curve; note: series mostly up to about 61 µM; % is set by controls: 0 for no effect and ±100 for the full control effect; nearly all actives have a fitted effect of over 50% in size)
Method in brief: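 ESRE-bla HeLa cells, 1,500 per well, seeded overnight then treated with compounds for 5 hr at 37 C. After the beta-lactamase read, viability in the same wells is measured by CellTiter-Glo luminescence after 30 min at room temperature.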

[11] = qHTS assay to identify small molecule antagonists of the retinoid-related orphan receptor gamma (ROR-gamma) signaling pathway - cell viability counter screen (AID 1159520)
Method in brief: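 Tet-on ROR gamma CHO cells were given compounds for 2 hr, then doxycycline hyclate at 1 uM final, and incubated 16 hr at 37 C. Viability was measured as ATP content by CellTiter-Glo luminescence.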

[12] = biological target: Nuclear receptor ROR-gamma (Homo sapiens) (UniProt P51449); assay: qHTS assay to identify small molecule antagonists of the retinoid-related orphan receptor gamma (ROR-gamma) signaling pathway (AID 1159521)
Method in brief: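 Screening format: cell-based luciferase reporter in CHO cells with doxycycline-inducible RORγ. Compound pre-exposure lasts 2 h, doxycycline is 1 uM final, induction runs 16 h at 37 C, and ONE-Glo luminescence is read.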

[13] = qHTS assay to identify small molecule agonists of the AP-1 signaling pathway - cell viability counter screen (AID 1159525; calls by dose curve; note: nearly all actives have a fitted effect of over 55% in size)
Method in brief: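 AP-1-bla ME-180 cells in Opti-MEM with 0.5% dialyzed FBS, compound exposure 5 h at 37 C in 15-point titration. Viability read in the same wells as ATP content by CellTiter-Glo luminescence, normalised to tetra-n-octylammonium bromide and DMSO controls.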

[14] = biological target: Retinoic acid receptor RXR-alpha (Homo sapiens) (UniProt P19793); assay: qHTS assay to identify small molecule agonists of the RXR signaling pathway (AID 1159527; calls by dose curve; note: % is set by controls: 0 for no effect and ±100 for the full control effect; nearly all actives have a fitted effect of over 35% in size)
Method in brief: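 Fluorescence ratio readout (460 vs 530 nm) from GeneBLAzer RXR-alpha HEK 293T cells after 16 hr compound treatment; cells seeded 5 hr beforehand in low-serum, charcoal-stripped medium.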

[15] = qHTS assay to identify small molecule antagonists of the peroxisome proliferator-activated receptor delta (PPARd) signaling pathway - cell viability counter screen (AID 743213)
Method in brief: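 CellTiter-Glo was added to PPARd-bla HEK293H wells following 17 h compound treatment in the presence of 300 nM L165041. Luminescence was recorded after 30 min at room temperature.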

[16] = biological target: Vitamin D3 receptor (Homo sapiens) (UniProt P11473); assay: qHTS assay to identify small molecule agonists of the vitamin D receptor (VDR) signaling pathway (AID 743222; calls by dose curve; note: % is set by controls: 0 for no effect and ±100 for the full control effect)
Method in brief: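 VDR-bla cells were plated 4 h at 37C/5% CO2, then exposed to compounds in DMSO for 16 h. After LiveBLAzer B/G FRET substrate addition and 2 h at room temperature, beta-lactamase reporter fluorescence was read.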

[17] = biological target: Vitamin D3 receptor (Homo sapiens) (UniProt P11473); assay: qHTS assay to identify small molecule antagonists of the vitamin D receptor (VDR) signaling pathway (AID 743223; active = well fitted inhibition curve with a large enough effect in the signal ratio in the repeat runs, not every such curve was filed as active; the % refers to the signal ratio; note: % is set by controls: 0 for no effect and ±100 for the full control effect)
Method in brief: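 Beta-lactamase activity in VDR-bla cells is measured by FRET substrate fluorescence (2 h, room temperature) after cells spend 16 h at 37C with test compound and 3 nM final 1alpha,25-dihydroxyvitamin D3.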

[18] = biological target: Bile acid receptor (Homo sapiens) (UniProt Q96RI1); assay: qHTS assay to identify small molecule antagonists of the farnesoid-X-receptor (FXR) signaling pathway (AID 743217; active = well fitted inhibition curve with a large enough effect in the signal ratio in the repeat runs, not every such curve was filed as active; the % refers to the signal ratio; note: % is set by controls: 0 for no effect and ±100 for the full control effect)
Method in brief: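 FXR-UAS-bla HEK 293T cells pre-incubated 5 h at 37 °C, then exposed to compounds with chenodeoxycholic acid (50 uM final) for 16 h at 37 °C. Beta-lactamase reporter read by LiveBLAzer B/G FRET substrate fluorescence after 2 h at room temperature.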

[19] = biological target: Bile acid receptor (Homo sapiens) (UniProt Q96RI1); assay: qHTS assay to identify small molecule agonists of the farnesoid-X-receptor (FXR) signaling pathway (AID 743220; active = well fitted activation curve with a large enough effect in the signal ratio in the repeat runs, not every such curve was filed as active; the % refers to the signal ratio; note: % is set by controls: 0 for no effect and ±100 for the full control effect)
Method in brief: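 Beta-lactamase reporter under UAS control in GeneBLAzer FXR HEK 293T cells (5000/well) measured with LiveBLAzer FRET substrate after 2 h at room temperature. Compound exposure lasted 16 h at 37C.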

Sequence of Vitamin D3 receptor (Homo sapiens) (P11473 whole entry, looked up): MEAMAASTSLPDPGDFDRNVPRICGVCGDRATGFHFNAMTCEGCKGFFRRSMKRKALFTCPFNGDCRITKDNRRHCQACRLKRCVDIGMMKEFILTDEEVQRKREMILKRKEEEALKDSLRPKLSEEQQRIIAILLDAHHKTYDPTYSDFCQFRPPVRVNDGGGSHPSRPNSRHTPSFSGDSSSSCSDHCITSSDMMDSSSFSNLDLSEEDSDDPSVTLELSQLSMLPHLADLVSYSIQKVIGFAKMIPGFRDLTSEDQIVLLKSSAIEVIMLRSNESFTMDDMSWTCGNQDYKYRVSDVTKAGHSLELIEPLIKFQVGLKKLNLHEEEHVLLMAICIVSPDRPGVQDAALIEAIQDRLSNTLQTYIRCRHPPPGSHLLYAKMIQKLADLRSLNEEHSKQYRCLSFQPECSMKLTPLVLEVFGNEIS
Sequence of Peroxisome proliferator-activated receptor delta (Homo sapiens) (Q03181 whole entry, looked up): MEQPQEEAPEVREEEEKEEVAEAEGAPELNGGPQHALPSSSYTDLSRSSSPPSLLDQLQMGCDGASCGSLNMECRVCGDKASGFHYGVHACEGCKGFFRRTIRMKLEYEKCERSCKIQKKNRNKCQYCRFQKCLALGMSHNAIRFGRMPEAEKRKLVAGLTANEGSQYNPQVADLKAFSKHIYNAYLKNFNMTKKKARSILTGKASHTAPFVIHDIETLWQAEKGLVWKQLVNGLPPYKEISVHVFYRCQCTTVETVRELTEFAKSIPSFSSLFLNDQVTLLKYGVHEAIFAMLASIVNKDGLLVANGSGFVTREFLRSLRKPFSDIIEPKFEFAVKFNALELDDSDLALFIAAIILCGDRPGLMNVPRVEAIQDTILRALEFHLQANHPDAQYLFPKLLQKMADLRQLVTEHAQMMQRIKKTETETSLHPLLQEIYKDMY
Sequence of Retinoic acid receptor RXR-alpha (Homo sapiens) (P19793 whole entry, looked up): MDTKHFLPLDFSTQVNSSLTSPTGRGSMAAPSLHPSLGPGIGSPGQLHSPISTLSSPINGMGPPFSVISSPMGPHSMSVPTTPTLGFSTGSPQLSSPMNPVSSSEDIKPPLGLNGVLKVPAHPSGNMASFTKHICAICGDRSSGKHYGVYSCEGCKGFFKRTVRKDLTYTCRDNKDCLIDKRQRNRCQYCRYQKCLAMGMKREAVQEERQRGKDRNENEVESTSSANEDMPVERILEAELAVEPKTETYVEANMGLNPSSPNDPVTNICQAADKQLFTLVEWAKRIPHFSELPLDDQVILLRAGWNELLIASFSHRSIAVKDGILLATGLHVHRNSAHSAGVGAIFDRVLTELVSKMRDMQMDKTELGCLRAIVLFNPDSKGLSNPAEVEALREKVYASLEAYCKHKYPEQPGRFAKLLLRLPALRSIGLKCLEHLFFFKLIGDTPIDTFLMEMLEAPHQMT
Sequence of Bile acid receptor (Homo sapiens) (Q96RI1 whole entry, looked up): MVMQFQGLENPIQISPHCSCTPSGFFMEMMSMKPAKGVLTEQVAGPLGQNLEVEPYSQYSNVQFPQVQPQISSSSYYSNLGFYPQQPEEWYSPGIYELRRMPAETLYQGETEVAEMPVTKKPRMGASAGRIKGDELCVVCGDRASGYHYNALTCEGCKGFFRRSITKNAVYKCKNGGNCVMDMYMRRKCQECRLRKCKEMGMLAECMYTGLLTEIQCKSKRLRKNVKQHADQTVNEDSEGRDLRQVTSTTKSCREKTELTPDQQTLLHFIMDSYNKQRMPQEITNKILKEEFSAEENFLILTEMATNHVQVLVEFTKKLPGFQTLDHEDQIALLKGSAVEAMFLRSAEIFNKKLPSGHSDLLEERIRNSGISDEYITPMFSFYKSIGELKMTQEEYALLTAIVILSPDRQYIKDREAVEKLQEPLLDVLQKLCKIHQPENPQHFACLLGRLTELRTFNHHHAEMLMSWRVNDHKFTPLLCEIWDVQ

Oc1ccc(O)c2c(O)cccc12
inactive: Potency [1] | outcome [2] | outcome [3] | Potency [4] | Potency [5] | Potency [6] | Potency [7] | Potency [8] | Potency [9] | outcome [10] | Potency [11] | Potency [12] | Potency [13] | Potency [14]

NC[C@H]1O[C@H](O[C@H]2[C@H](O)[C@@H](O[C@H]3O[C@H](CO)[C@@H](O)[C@H](N)[C@H]3O)[C@H](N)C[C@@H]2N)[C@H](O)[C@@H](O)[C@@H]1O
inactive: activity change, negative = cytotoxicity [1] -7.03% [at 5.95 µM] | activation [2] -4.29% [at 5.95 µM] | viability change, negative = cytotoxic [15] -5.87% [at 6.26 µM] | ratio activity, negative = inhibition [3] 3.27% [at 6.26 µM] | viability change, negative = cytotoxic [4] 5.82% [at 5.95 µM] | activity change, negative = cytotoxicity [5] -10.3% [at 5.95 µM] | activation [16] -7.13% [at 6.01 µM] | activity change, negative = inhibition [17] 5.88% [at 6.95 µM] | activity change, negative = cytotoxicity [6] -10.2% [at 5.95 µM] | viability change, negative = cytotoxic [7] 9.2% [at 6.95 µM] | activity, negative = cytotoxic [8] -4.89% [at 6.95 µM] | activation [9] -2.16% [at 6.95 µM] | activity change, negative = cytotoxicity [10] -9.96% [at 6.95 µM] | activity, negative = cytotoxicity [11] 1.78% [at 8.39 µM] | activity change, negative = inhibition [12] -16.2% [at 8.39 µM] | viability change, negative = cytotoxic [13] -4.71% [at 6.97 µM] | activation [14] 3.4% [at 6.98 µM]

CCCCCCCCCCCCCCCCCBr
inactive: Potency [1] | Potency [15] | outcome [18] | Potency [4] | outcome [19] | Potency [5] | Potency [17] | Potency [6] | Potency [7] | Potency [8] | Potency [9] | outcome [10] | activity, negative = cytotoxicity [11] 2.1% [at 19 µM] | activity change, negative = inhibition [12] 24.8% [at 19 µM] | viability change, negative = cytotoxic [13] 0.953% [at 15.8 µM] | activation [14] -0.344% [at 15.8 µM]

O=C(C(=O)c1ccc(Br)cc1)c1ccc(Br)cc1
inactive: Potency [1] | outcome [2] | Potency [15] | outcome [3] | outcome [18] | Potency [4] | outcome [19] | Potency [5] | Potency [17] | Potency [6] | Potency [7] | Potency [8] | Potency [9] | outcome [10] | activity, negative = cytotoxicity [11] -5.42% [at 19 µM] | activity change, negative = inhibition [12] 2.45% [at 19 µM] | viability change, negative = cytotoxic [13] 10.5% [at 15.8 µM] | activation [14] -4.31% [at 15.8 µM]

CC(=O)N(CC(=O)N(C)C)c1ccccc1
inactive: Potency [1] | outcome [2] | Potency [15] | outcome [3] | outcome [19] | Potency [5] | Potency [17] | Potency [6] | Potency [7] | Potency [8] | Potency [9] | outcome [10] | Potency [11] | Potency [12] | Potency [13] | Potency [14]

O=C(O)[C@@H]1[C@H]2C[C@H]3c4[nH]c5ccccc5c4CCN3C[C@@H]2CC[C@@H]1O
inactive: Potency [1] | outcome [2] | Potency [15] | outcome [3] | outcome [18] | Potency [4] | outcome [19] | Potency [5] | outcome [16] | Potency [6] | Potency [7] | Potency [8] | Potency [9] | outcome [10] | Potency [11] | Potency [12] | Potency [13] | Potency [14]

CC(C)(C)C1CCCCC1O (stereo unspecified)
inactive: Potency [1] | outcome [2] | Potency [15] | outcome [18] | Potency [4] | outcome [19] | Potency [5] | outcome [16] | Potency [6] | Potency [7] | Potency [8] | Potency [9] | outcome [10] | Potency [11] | Potency [12] | Potency [13] | Potency [14]
